Measured values as given in PubChem BioAssay (EPA / NIEHS).
The source made the active and inactive calls. The calls were made as follows: active = hit-call score of the fitted dose curve at least 0.9, where 1 is the maximum; inactive = score below 0.9.

experiment: CCTE_Simmons_MITO_inhib_resp_rate: CCTE's HepG2 Seahorse XF Respirometric Screening Assay at Inhibited Respiratory State [full ETC block], Simmons Lab (AID 2284006); details: actives raise or lower the signal
Description: CCTE_Simmons_MITO is cell-based, respirometric assay using HepG2 cells and a Seahorse XF Analyzer to measure oxygen consumption rates over four temporal phases spanning a total of 72 minutes: pre-injection (pre-treatment), basal (following test compound injection), maximal (following FCCP uncoupler injection), and inhibited (following rotenone/antimycin A injection)CCTE_Simmons_MITO_inhib_resp_rate is one of 4 assay components calculated from the CCTE_Simmons_MITO assay. It is designed to make measurements of inhibited respiration using a form of respirometric reporter, as detected with […] signals by Seahorse XF96 technology. Data from the assay component CCTE_Simmons_MITO_inhib_resp_rate was analyzed at the endpoint, CCTE_Simmons_MITO_inhib_resp_rate_OCR, with bidirectional fitting relative to DMSO as the negative control and baseline of activity. Using a type of respirometric reporter, measures of inhibited respiration for gain or loss-of-signal activity can be used to understand cellular oxygen consumption as it relates to cellular respiration. To generalize the intended target to other relatable targets, this assay endpoint is annotated to the mitochondria intended target family, where the subfamily is respiration.
Test chemicals were administered as a titrated series of 7 concentrations from 125 nM up to 100 uM [final] prior to kinetic endpoint detection at 6 minute intervals [3 min mix followed by 3 minutes measure] for 72 minutes. Three biological replicates of technical singles were run for every chemical concentration tested. Dimethylsulfoxide [DMSO] was used as the vehicle control. The electron transport chain inhibitor fenpyroximate was used as the positive control for decreased basal respiration and was administered as a titrated series of 6 concentrations from 250 nM up to 2.75 uM [final] with technical triplicates for the top concentration only. The uncoupler 2,4-dintirophenol was used as the positive control for increased basal respiration and was administered as a titrated series of 6 concentrations from 938 nM up to 40 uM [final] with technical triplicates for the top concentration only. A Seahorse XF Analzyer is required to measure the response.

Compound	outcome	AC50
CN1CCN(c2ccccc2/C=C2\SCCN(c3ccc(Cl)c(Cl)c3)C2=O)CC1	inactive	
NC(=O)N(O)[C@@H]1C=C[C@H](Oc2cccc(Oc3ccc(F)cc3)c2)C1	inactive	
O=[N+]([O-])c1ccc(O)cc1	inactive	
CCc1nn(C2CCCCC2)c2cc(C3(C#N)CCC(C(=O)O)CC3)ccc12 (stereo not drawn)	inactive	
O=C(O)Cc1cc(I)c(Oc2cc(I)c(O)c(I)c2)c(I)c1	inactive	
NC(=O)N1C(=O)C(C(=O)c2cc(Cl)cs2)c2cc(F)c(Cl)cc21 (stereo not drawn)	inactive	
Oc1cc2ccccc2c2ccccc12		11.1 µM (active)
CCCOC(=O)c1ccc(O)cc1	inactive	
Cc1cc(CCN2CCN(c3nsc4ccccc34)CC2)cc2c1NC(=O)CC2(C)C	inactive	
OC1CCC(C2CCCCC2)CC1 (stereo not drawn)	inactive	
Nc1cccc2c(N)cccc12		39.8 µM (active)
CCCCCCCCCCCCN1CCCC1=O	inactive	
CC[C@H](c1ccc(O)cc1)[C@@H](CC)c1ccc(O)cc1		40.4 µM (active)
